The record followed here is PubChem BioAssay (Tox21).

Assay [1] can be described thus: qHTS assay for small molecules that induce genotoxicity in human embryonic kidney cells expressing luciferase-tagged ATAD5 (AID 651632). Note: nearly all actives have a fitted effect of over 15% in size. In a few lines:
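Reporter cells (HEK293T) express luciferase-tagged ATAD5, a protein that accumulates after DNA damage. Treat 16 hr at 37C/5% CO2, add Amplite, wait 30 min at RT, and read luminescence.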

The nature of assay [2]: qHTS assay for small molecules that induce genotoxicity in human embryonic kidney cells expressing luciferase-tagged ATAD5 - cell viability (AID 651634; calls by dose curve; note: nearly all actives have a fitted effect of over 25% in size; note: potency is the fitted concentration of half-maximal effect). In a few lines: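 Seeding of 2,000 HEK293T ATAD5-luciferase cells per well preceded pin-tool compound transfer. Plates sat 15.5 hr at 37C under 5% CO2, then fluorescence was read after 30 min with CellTiter-Fluor.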
A general note: Quantitative high-throughput screening tests each substance at several concentrations.

Assay [3] is described as follows: qHTS assay for small molecule disruptors of the mitochondrial membrane potential (AID 720635). Note: potency is the fitted concentration of half-maximal effect. The gist of the method:
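HepG2 cells exposed to compound 1 hr at 37C, then Mito-MPS dye 30 min. Ratio read of aggregate (540/590 nm) versus monomer (490/535 nm) fluorescence.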

The nature of assay [4]: qHTS assay to test for compound auto fluorescence at 535 nm (green) in HepG2 cells (AID 720675).
Assay [5] can be described thus: qHTS assay to test for compound auto fluorescence at 460 nm (blue) in HEK293 cells (AID 720678). In a few lines:
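Measured: blue fluorescence (Ex 405/Em 460 nm) of compound-treated HEK293 cells, incubated overnight at 37C with 5% CO2 and scaled to triamterene equivalents.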

Assay [6] can be described thus: qHTS assay to test for compound auto fluorescence at 590 nm (red) in HEK293 cells (AID 720679). In a few lines:
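Using HEK293 cells at 2,000 per well, the screen added 23 nL of each compound after cell attachment and incubated overnight (37C, 5% CO2). The plate reader then captured red-label fluorescence, Ex/Em 540/590nm.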

Assay [7] is described as follows: qHTS assay to test for compound auto fluorescence at 535 nm (green) in HEK293 cells (AID 720680).
The nature of assay [8]: qHTS assay to test for compound auto fluorescence at 460 nm (blue) in HEK293 cell free culture (AID 720681). In a few lines:
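Compounds were added to cell-free DMEM with 10% FBS and fluorescence read directly. The blue channel used 405 nm excitation and 460 nm emission, with triamterene as the reference fluorophore.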

The nature of assay [9]: qHTS assay to test for compound auto fluorescence at 535 nm (green) in HEK293 cell free culture (AID 720682). The gist of the method:
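Cell-free medium (DMEM, 10% FBS) receives compound or DMSO by pintool. Plate read directly at Ex 485/Em 535 nm. Signal converted to fluorescein equivalency.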

The nature of assay [10]: qHTS assay to test for compound auto fluorescence at 590 nm (red) in HepG2 cell free culture (AID 720684). The gist of the method:
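Compound was pinned into wells holding MEM with 10% FBS and no cells, and red fluorescence was read at Ex/Em 540/590 nm. Signal is expressed as auto fluorescence equivalency relative to Rose Bengal sodium.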

The nature of assay [11]: qHTS assay to test for compound auto fluorescence at 460 nm (blue) in HepG2 cell free culture (AID 720685). In a few lines:
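Compound (23 nL) or DMSO pinned into cell-free MEM with 10% FBS; blue fluorescence read at 405/460 nm excitation/emission, expressed as auto-fluorescence equivalency to triamterene.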

A short description of assay [12]: qHTS assay to test for compound auto fluorescence at 535 nm (green) in HepG2 cell free culture (AID 720686).
The nature of assay [13]: qHTS assay to test for compound auto fluorescence at 460 nm (blue) in HepG2 cells (AID 720687). The gist of the method:
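HepG2 cells in MEM with 10% FBS, attached overnight at 37 C, were exposed to compound or DMSO for 1 hr at 37 C, 5% CO2. Blue fluorescence was read at 405/460 nm, with triamterene as reference fluorophore.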

Assay [14] is described as follows: qHTS assay for small molecule disruptors of the mitochondrial membrane potential - cell viability (AID 720634; calls by dose curve;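 note: human HepG2 liver cancer cells; series mostly up to about 83 µM; nearly all actives have a fitted effect of over 20% in size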). In a few lines: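 Measuring cytotoxicity alongside mitochondrial potential, the screen quantified ATP by luminescence in HepG2 cells after 1 hr compound incubation and a 30 min room-temperature CellTiter-Glo step.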
Assay [15] is described as follows: qHTS assay to test for compound auto fluorescence at 590 nm (red) in HepG2 cells (AID 720674). In a few lines:
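Seeding: 2,000 HepG2 cells/well, MEM/10% FBS, overnight 37 C. Dosing: compound vs DMSO. Incubation: 1 hr, 37 C, 5% CO2. Read: fluorescence 540 ex/590 em, Rose Bengal sodium as red reference.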

A short description of assay [16]: qHTS assay to test for compound auto fluorescence at 590 nm (red) in HEK293 cell free culture (AID 720683). In a few lines:
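Cell-free wells of DMEM with 10% FBS received compound, and intrinsic fluorescence was read at excitation/emission 540/590 nm. Values expressed as equivalence to Rose Bengal sodium.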

In assay [17] the target is Glucocorticoid receptor (Homo sapiens) (UniProt P04150). Description: qHTS assay to identify small molecule antagonists of the glucocorticoid receptor (GR) signaling pathway (AID 720692; active = well fitted inhibition curve with a large enough effect in the signal ratio in the repeat runs, not every such curve was filed as active; the % refers to the signal ratio; note: potency is the fitted concentration of half-maximal effect). In a few lines: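 Dexamethasone (5 nM final) stimulated a stably integrated GRE-beta-lactamase reporter in HeLa cells during 18 h co-incubation with compounds; signal was quantified as fluorescence intensity of B/G FRET substrate after 2 h.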

The target is the same in assay [18]. As to the kind of experiment: qHTS assay to identify small molecule agonists of the glucocorticoid receptor (GR) signaling pathway (AID 720691; active = well fitted activation curve with a large enough effect in the signal ratio in the repeat runs, not every such curve was filed as active; the % refers to the signal ratio). The gist of the method: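 Reporter read-out: fluorescence intensity following 2 h room-temperature LiveBLAzer B/G FRET substrate loading. Prior step: GR-bla HeLa cells held 4 h, then treated 18 h at 37 C.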

Several values for one entry are separate records, joined by “and”; a condition that tells them apart may be missing. Identical values can stand only once. A number with no mark means an inactive call. Inconclusive results are not listed. Activity calls are given as the source filed them. Unless noted, calls come from the whole dose curve; as a rule, active = well fitted curve in the direction sought with a large enough effect in the repeat runs; inconclusive = weak or mixed curves; inactive = no such curve, though single readings can be large; an effect the other way counts as inactive or inconclusive.
% is set by controls: 0 for no effect and ±100 for the full control effect.

Chain of Glucocorticoid receptor (Homo sapiens) (P04150 whole entry, looked up): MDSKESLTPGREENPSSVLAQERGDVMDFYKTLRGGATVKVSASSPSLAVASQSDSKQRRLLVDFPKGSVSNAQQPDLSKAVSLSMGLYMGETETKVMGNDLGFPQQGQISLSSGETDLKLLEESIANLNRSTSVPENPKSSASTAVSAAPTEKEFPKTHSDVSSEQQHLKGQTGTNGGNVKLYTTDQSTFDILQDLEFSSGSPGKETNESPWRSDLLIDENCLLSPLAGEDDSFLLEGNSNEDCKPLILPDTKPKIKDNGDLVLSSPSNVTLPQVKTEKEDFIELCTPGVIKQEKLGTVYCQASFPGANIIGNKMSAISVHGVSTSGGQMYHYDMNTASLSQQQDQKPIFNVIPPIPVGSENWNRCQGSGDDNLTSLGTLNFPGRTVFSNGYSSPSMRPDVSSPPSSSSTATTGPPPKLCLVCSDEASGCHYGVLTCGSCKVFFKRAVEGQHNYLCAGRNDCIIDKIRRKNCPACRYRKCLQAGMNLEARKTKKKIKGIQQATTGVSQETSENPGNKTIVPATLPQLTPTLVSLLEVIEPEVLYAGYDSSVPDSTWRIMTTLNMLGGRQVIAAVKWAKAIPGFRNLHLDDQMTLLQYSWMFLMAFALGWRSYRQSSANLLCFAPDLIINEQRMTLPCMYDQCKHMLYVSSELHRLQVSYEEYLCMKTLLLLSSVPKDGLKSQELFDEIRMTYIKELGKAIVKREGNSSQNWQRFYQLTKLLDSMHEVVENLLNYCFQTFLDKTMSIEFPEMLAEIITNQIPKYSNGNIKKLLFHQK

For the compound `O=C1c2ccccc2C(=O)N1SC(Cl)(Cl)Cl`, the Potency entry in [1] is “inactive”. The Potency is 60.3 µM (active) in assay [2]; 4.79 µM (active) and 7.7 µM (active) in assay [3]. Further, the compound was called inactive in [4], in assay [5], in [6], in assay [7], in [8] and in assay [9]. Further, the result in assay [10], in assay [11], in assay [12] and in assay [13] was inactive.
Regarding `CCCC[P+](CC)(CCCC)CCCC` (tested in a mixture with another compound), the Potency result in [1], in [2] and in [14] was “inactive” in each case. Besides, the call in assay [15], in [4], in assay [6], in [7], in assay [8] and in [9] was inactive. Also, the call in [16], in assay [10], in assay [11], in assay [12] and in assay [13] was inactive.
Take `O=C(CCl)CCl`: the Potency in assay [2] was 63.4 µM (active) and 54.5 µM (active); in assay [17] it was 43.6 µM (active). Further, the result in [4], in assay [5], in assay [6], in assay [7], in assay [8] and in [9] was inactive. For the same compound, the compound was classed as inactive in assay [10], in [11], in assay [12] and in assay [13].
Take `O=CC=O`: the Potency result in assay [1], in assay [2], in [14], in assay [3], in assay [18] and in assay [17] was “inactive” each time. The compound was classed as inactive in assay [15], in assay [4], in [5], in assay [6], in assay [7] and in [8]. Also, the compound was called inactive in assay [9], in assay [11], in assay [12] and in [13].
On to `Nc1c(Br)cc(Br)c2c1C(=O)c1ccccc1C2=O`, for which the Potency entry in assay [1], in [2] and in assay [14] was “inactive” throughout. Further, the fluorescence, relative to Rose Bengal in assay [15] is -0.0013% [at 18.6 µM]. Besides, the fluorescence, % of fluorescein control is 0.0991% [at 18.6 µM] in assay [4] and -0.0249% [at 18.6 µM] in assay [12]. The fluorescence, % of fluorescent control is -0.009% [at 18.6 µM] in [6], -0.168% [at 18.6 µM] in assay [8], -0.366% [at 18.6 µM] in [11] and -0.122% [at 18.6 µM] in assay [13]. Moreover, in assay [7], the fluorescence, % of fluorescein is -0.0125% [at 18.6 µM]. In assay [9], the activity change is 0.0661% [at 18.6 µM].
Turning to `CC1(C)[C@H](C(=O)O[C@H](C#N)c2cccc(Oc3ccccc3)c2)[C@@H]1C=C(Br)Br`, the Potency entry in [2] is “inactive”. Besides, the compound was classed as inactive in assay [15], in assay [4], in assay [6], in assay [7], in [8] and in assay [9]. The compound was called inactive in assay [16], in assay [10], in assay [11], in assay [12] and in assay [13].
Consider `CC(C)c1ccc(OP(=O)(Oc2ccc(C(C)C)cc2)Oc2ccc(C(C)C)cc2)cc1`, for which the Potency entry in [1], in assay [2] and in assay [18] was “inactive” throughout. For the same compound, the compound was called inactive in [4], in [5], in assay [6], in [7], in assay [8] and in assay [9]. The result in [16], in assay [10], in assay [11], in assay [12] and in assay [13] was inactive.
Consider `CCOP(=O)(SC(C)CC)N1CCSC1=O` (centres undefined), for which the Potency entry in assay [1], in [2] and in assay [14] was “inactive” in each case. In addition, the call in [4], in [5], in [6], in assay [7], in assay [8] and in [9] was inactive. For the same compound, the outcome in assay [16], in assay [10], in assay [11], in assay [12] and in assay [13] was inactive.
In the case of `C[C@H]1O[C@H](OC2[C@@H](O)[C@@H](O)C(O)[C@H](O)[C@H]2O)[C@@H](N)C[C@@H]1N=C(N)C(=O)O` (some centres undefined), the Potency result in assay [1], in assay [2], in assay [14], in assay [18] and in [17] was “inactive” throughout. The compound was called inactive in assay [15], in [4], in assay [5], in assay [6], in [7] and in [8]. Moreover, the call in assay [9], in assay [16], in assay [10], in assay [11], in assay [12] and in assay [13] was inactive.
